According to PubChem BioAssay:
Active and inactive are the calls of the source. Unless noted, the rule behind the calls is not given here.

How the values were obtained:
[1] = HepG2 liver cancer cell viability effects, profiling panel, resazurin fluorescence, 24 h, PK04 Diversity Set (AID 1172); settings: higher = more signal
[2] = basal S. cerevisiae growth modulation, no modifier, primary screen, OD600, strain BY4716, 24 h, basal condition (AID 1173); settings: OD600, 24 h, higher = more signal, called active from +8 up or from −8 down
[3] = MM1S myeloma cell viability, profiling panel, resazurin fluorescence, basal, 24 h, PK04 Diversity Set (AID 1174); settings: higher = more signal, called active from +8 up or from −8 down;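 note: MM1S multiple myeloma cell line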
[4] = target: Dihydroorotate dehydrogenase (quinone), mitochondrial (Plasmodium falciparum (isolate 3D7)) (UniProt Q08210); experiment: PfDHODH enzyme inhibitors, primary screen, biochemical, C-terminal His tag, absorbance 600 nm (AID 1175); settings: DCIP absorbance 600 nm, higher = more signal, called active from +8 up or from −8 down;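 note: recombinant parasite enzyme with a five histidine tag at its C terminus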
Sequence of Dihydroorotate dehydrogenase (quinone), mitochondrial (Plasmodium falciparum (isolate 3D7)) (Q08210 whole entry, looked up): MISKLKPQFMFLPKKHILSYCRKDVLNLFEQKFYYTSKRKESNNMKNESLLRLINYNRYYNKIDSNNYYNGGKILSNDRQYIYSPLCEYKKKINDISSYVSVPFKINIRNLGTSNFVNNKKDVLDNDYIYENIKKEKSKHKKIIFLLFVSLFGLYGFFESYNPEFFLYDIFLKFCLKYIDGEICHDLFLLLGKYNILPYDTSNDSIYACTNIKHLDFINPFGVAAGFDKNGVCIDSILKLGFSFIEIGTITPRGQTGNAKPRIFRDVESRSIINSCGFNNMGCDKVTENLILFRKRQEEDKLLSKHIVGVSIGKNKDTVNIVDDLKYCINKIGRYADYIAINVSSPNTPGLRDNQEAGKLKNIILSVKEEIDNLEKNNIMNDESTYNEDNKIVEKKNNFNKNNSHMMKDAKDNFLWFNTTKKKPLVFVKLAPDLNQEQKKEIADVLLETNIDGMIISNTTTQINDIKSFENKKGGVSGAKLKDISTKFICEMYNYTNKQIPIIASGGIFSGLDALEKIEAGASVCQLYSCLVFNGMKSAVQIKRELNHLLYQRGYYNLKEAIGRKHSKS

[5] = P. aeruginosa biofilm formation inhibitors, primary screen, strain PAO1, LB-PBS medium, absorbance 600 nm (AID 1176); settings: P. aeruginosa PAO1 growth/biofilm, A600, 12 h; higher = more signal
[6] = S. cerevisiae RM11-1a growth modifiers, primary screen, strain RM11-1a, OD600, basal, 24 h (AID 1177); settings: OD600, 24 h, higher = more signal, called active from +8 up or from −8 down;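 note: cultures grown under basal conditions with no added stressor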
[7] = E. coli acrAB mutant growth effects, primary screen, E. coli filamentation inducers, strain DRC39, OD650, 24 h (AID 1178); settings: higher = more signal, called active from +8 up or from −8 down;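 note: growth measured as culture turbidity by optical density at 650 nm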
[8] = E. coli acrAB mutant growth effects, primary screen, E. coli filamentation inducers, strain DRC39, OD650, 48 h (AID 1179);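 note: screen aims at cell division blockers that make cells filament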; settings: E. coli DRC39 delta-acrAB growth, higher = more signal, called active from +8 up or from −8 down
[9] = RPMI8226 myeloma cell viability, profiling panel, resazurin fluorescence, basal, 24 h, PK04 Diversity Set (AID 1180); settings: higher = more signal;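 note: RPMI8826 multiple myeloma cell line at 5000 cells per well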
[10] = target: E3 ubiquitin-protein ligase XIAP (Homo sapiens) (UniProt P98170); experiment: XIAP binders, primary screen, biophysical, small-molecule microarray, fluorescence 635 nm (AID 1181); settings: small-molecule microarray binding, higher = more signal;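 note: score merges 667 nm emission and signal to noise over triplicate slides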
Sequence of E3 ubiquitin-protein ligase XIAP (Homo sapiens) (P98170 whole entry, looked up): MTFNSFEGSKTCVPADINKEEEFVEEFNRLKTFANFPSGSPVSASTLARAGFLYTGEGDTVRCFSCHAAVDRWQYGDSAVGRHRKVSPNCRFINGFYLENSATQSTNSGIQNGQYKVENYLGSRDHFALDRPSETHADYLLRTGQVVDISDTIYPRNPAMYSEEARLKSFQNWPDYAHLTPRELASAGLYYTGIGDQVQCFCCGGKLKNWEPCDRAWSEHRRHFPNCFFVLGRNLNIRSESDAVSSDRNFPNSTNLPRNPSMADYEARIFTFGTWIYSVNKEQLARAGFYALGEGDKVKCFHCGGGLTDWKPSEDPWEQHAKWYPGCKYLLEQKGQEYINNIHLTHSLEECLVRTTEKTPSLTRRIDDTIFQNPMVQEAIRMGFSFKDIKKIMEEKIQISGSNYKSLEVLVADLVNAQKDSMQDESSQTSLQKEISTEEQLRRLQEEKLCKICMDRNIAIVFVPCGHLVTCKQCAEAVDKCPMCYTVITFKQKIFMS

[11] = system: XIP peptide (Xip251-270) binding; experiment: small-molecule binders of XIP peptide, primary screen, biochemical, small-molecule microarray, fluorescence 635/667 nm, 0.1 µg/mL protein (AID 1182); settings: fluorescent protein binding, 635 nm, higher = more signal, called active from +8 up or from −8 down
XIP peptide (Xip251-270) = experiment: small-molecule binders of XIP peptide, primary screen, biochemical, small-molecule microarray, fluorescence 635/667 nm, 0.5 µg/mL protein (AID 1183); settings: small-molecule microarray binding, fluorescence 635 nm; higher = more signal
[12] = Plasmodium falciparum growth inhibition, primary screen, strain 3D7, DAPI fluorescence, 100 nL (AID 1184);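 note: parasites grown inside human red blood cells in medium with human serum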; settings: P. falciparum 3D7 growth, 3 d, higher = more signal
[13] = target: Homeobox protein Hox-A13 (Mus musculus) (UniProt Q62424); experiment: inhibitors of HoxA13-DNA binding, primary screen, biochemical, fluorescence polarization, labeled oligonucleotide (AID 1185); settings: 15 min, higher = more signal, called active from +8 up or from −8 down
Sequence of Homeobox protein Hox-A13 (Mus musculus) (Q62424 whole entry, looked up): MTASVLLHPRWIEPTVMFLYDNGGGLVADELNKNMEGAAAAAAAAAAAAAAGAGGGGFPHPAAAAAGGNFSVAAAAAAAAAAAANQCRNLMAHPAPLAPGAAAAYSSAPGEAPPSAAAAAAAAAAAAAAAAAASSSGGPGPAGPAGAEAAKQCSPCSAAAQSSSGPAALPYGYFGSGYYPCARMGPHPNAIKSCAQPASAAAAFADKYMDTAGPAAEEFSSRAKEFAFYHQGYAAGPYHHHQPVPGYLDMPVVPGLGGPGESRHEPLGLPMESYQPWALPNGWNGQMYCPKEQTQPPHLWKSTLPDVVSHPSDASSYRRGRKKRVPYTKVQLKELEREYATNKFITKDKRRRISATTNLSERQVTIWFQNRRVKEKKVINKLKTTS

[14] = inhibitors of hydroxyurea-induced Chk1 phosphorylation, primary screen, imaging, HeLa, phospho-Chk1 antibody, percent positive cells (AID 1186); settings: hydroxyurea-induced phospho-Chk1 immunofluorescence imaging, higher = more signal
[15] = inhibitors of hydroxyurea-induced Chk1 phosphorylation, primary screen, imaging, HeLa, phospho-Chk1 nuclear intensity (AID 1187); settings: hydroxyurea-induced phospho-Chk1 immunofluorescence imaging, higher = more signal

SMILES	z-score [1]	z-score [2]	z-score [3]	composite z-score [4]	z-score [5]	z-score [6]	z-score [7]	z-score [8]	z-score [9]	composite z-score [10]	composite z-score [11]	composite z-score (XIP peptide (Xip251-270))	z-score [12]	z-score [13]	z-score [14]	z-score [15]
CC(C)C[C@@H]1NC(=O)[C@@]23C(=O)N[C@@H](Cc4ccccc4)C2[C@H](C)[C@@]2(C)O[C@H]2C3/C=C/C/C=C\CNC(=O)[C@@H](CC(C)C)NC1=O (some centres not stated)	0.175	-1.08 (inactive)	-0.102 (inactive)	-0.0599 (inactive)	0.0937 (inactive)	-0.664 (inactive)	0.495 (inactive)	-0.323 (inactive)	0.292	-0.0752	0.549 (inactive)	0.414	-0.0432	-6.77 (inactive)	-0.0685 (inactive)	0.0529 (inactive)
CCOC(=O)C1=CC[C@@H](c2ccccc2)N(S(=O)(=O)c2ccc(C)cc2)[C@H]1C#N	0.145	-0.134 (inactive)	-1.08 (inactive)	-3.15 (inactive)	0.518 (inactive)	0.0553 (inactive)	-1.01 (inactive)	0.27 (inactive)	-0.99	0.129	0.452 (inactive)	0.839	-0.712	-3.58 (inactive)	0.584 (inactive)	0.373 (inactive)
COc1ccc([Si](C)(C)[C@H]2[C@H](CCn3cc([C@H](O)c4ccccc4)nn3)O[C@@]3(C(=O)N(c4ccccc4)c4ccccc43)[C@@H]2C)cc1	0.378	0.885 (inactive)	-1.82 (inactive)	0.413 (inactive)	0.131 (inactive)	2.12 (inactive)	0.346 (inactive)	0.0139 (inactive)	-1.34	-0.316	-0.292 (inactive)	0.505	-1.18	-3.4 (inactive)	-0.282 (inactive)	-0.513 (inactive)
Cc1ccc(S(=O)(=O)N2[C@@H](c3ccccc3)C(C(=O)O)=CC[C@H]2c2ccc(C#N)cc2)cc1	-0.847	-0.647 (inactive)	-1.35 (inactive)	0.0114 (inactive)	0.0794 (inactive)	0.11 (inactive)	-0.674 (inactive)	-0.841 (inactive)	-1.28	0.15	0.556 (inactive)	0.848	-1.26	-6.06 (inactive)	0.0247 (inactive)	-0.206 (inactive)
CCCC[C@@H]1C[C@H]1[C@@H](NC(=O)c1ccc(C(F)(F)F)cc1)c1ccc(C(=O)OC)cc1	1.51	0.146 (inactive)	0.444 (inactive)	-0.0667 (inactive)	1.02 (inactive)	1.02 (inactive)	0.909 (inactive)	0.787 (inactive)	0.971	0.209	-0.0437 (inactive)	0.368	-0.557	-0.759 (inactive)	0.894 (inactive)	0.397 (inactive)
COc1ccc(CCNC(=O)[C@@]2(Sc3ccc(C)cc3)CC(=O)N(Cc3cc(C(F)(F)F)cc(C(F)(F)F)c3)[C@@H]2c2ccc(CO)cc2)cc1	-0.392	-1.01 (inactive)	-0.378 (inactive)	-0.61 (inactive)	0.112 (inactive)	-0.83 (inactive)	0.0664 (inactive)	-0.331 (inactive)	-0.395	0.536	-0.461 (inactive)	0.705	0.264	-2.57 (inactive)	0.132 (inactive)	0.282 (inactive)
O=C1OCCC=C[C@H]2OC34C=CCN(CCN5CCOCC5)C(=O)[C@H]3N(CCCO)C(=O)[C@@H]4C12 (some centres not stated)	-0.368	-0.494 (inactive)	-0.525 (inactive)	0.394 (inactive)	-0.481 (inactive)	0.23 (inactive)	-0.418 (inactive)	-0.822 (inactive)	-0.62	0.0143	0.186 (inactive)	0.0388	-1.72	-3.86 (inactive)	-0.46 (inactive)	-0.374 (inactive)
COc1ccc(NN2C(C(O)c3cc(C(F)(F)F)cc(C(F)(F)F)c3)C=CC3C(=O)N(C4CCCCC4)C(=O)C32)cc1 (configuration not stated)	0.392	0.275 (inactive)	0.0147 (inactive)	-0.0132 (inactive)	1.21 (inactive)	-0.0874 (inactive)	-0.587 (inactive)	0.372 (inactive)	0.283	-0.0669	0.0376 (inactive)	0.752	-0.5	-3.31 (inactive)	-1.14 (inactive)	-2.01 (inactive)
COC(=O)[C@@]1(Cc2ccc(OC)cc2)[C@H]2c3cc(C(=O)N(C)C)n(Cc4ccsc4Br)c3C[C@H]2CN1C(=O)c1ccccc1	-0.0214	1.52 (inactive)	-0.807 (inactive)	0.184 (inactive)	0.0539 (inactive)	1.89 (inactive)	-0.656 (inactive)	-0.377 (inactive)	-0.907	0.452	0.197 (inactive)	0.793	-1.02	-1.15 (inactive)	0.0352 (inactive)	0.984 (inactive)
CCCC[C@H]1OB(O)C[C@H]2C1=C(COC)C[C@H]1C(=O)C=CC(=O)[C@H]12	-0.796	-3.96 (inactive)	-0.203 (inactive)	-2.14 (inactive)	1.52 (inactive)	0.0887 (inactive)	1.13 (inactive)	0.756 (inactive)	-0.0072	-0.0238	0.473 (inactive)	0.407	-1.09	-6.74 (inactive)	-0.591 (inactive)	-0.434 (inactive)
CCOC(=O)C1=CC[C@@H](c2ccccc2Cl)N(S(=O)(=O)c2ccc(C)cc2)[C@H]1c1cccc(OC)c1	-0.18	1.46 (inactive)	-0.703 (inactive)	0.0463 (inactive)	0.34 (inactive)	0.822 (inactive)	-0.484 (inactive)	-0.679 (inactive)	-1.53	-0.114	0.211 (inactive)	0.246	-0.794	-1.18 (inactive)	0.0932 (inactive)	-0.553 (inactive)
C#CCN([C@H](/C=C/C1CC1)[C@@H](O)Cc1ccccc1)[C@@H](Cc1ccccc1)C(=O)OC	1.82	0.0363 (inactive)	1.59 (inactive)	0.373 (inactive)	-0.319 (inactive)	0.97 (inactive)	1.07 (inactive)	0.968 (inactive)	0.737	0.271	0.17 (inactive)	-0.205	-0.752	-4.57 (inactive)	-0.587 (inactive)	-0.959 (inactive)
C[C@]1(C(=O)NCC(F)(F)F)c2ccccc2C(=O)N(Cc2ccc(OC(F)(F)F)cc2)[C@H]1c1ccc(CO)cc1	0.2	-0.139 (inactive)	-0.296 (inactive)	0.182 (inactive)	1.48 (inactive)	-0.353 (inactive)	-0.414 (inactive)	-1 (inactive)	0.14	0.212	0.102 (inactive)	0.564	-0.231	-3.96 (inactive)	0.01 (inactive)	-0.125 (inactive)
COC(=O)[C@@]1(Cc2ccc(OC)cc2)[C@@H]2[C@@H](CC(=O)[C@H]2CC(=O)C(=O)N2CCCC2)CN1C(=O)c1ccccc1	-0.437	0.442 (inactive)	-0.526 (inactive)	-0.448 (inactive)	0.274 (inactive)	-0.148 (inactive)	-0.415 (inactive)	-0.394 (inactive)	-1.57	-0.01	0.506 (inactive)	0.807	-0.937	-2.95 (inactive)	-0.961 (inactive)	-1.03 (inactive)
COC(=O)Cn1c(C(=O)N(C)C)cc2c1C[C@H]1CN(C(=O)c3ccccc3)[C@@](Cc3ccc(OC)cc3)(C(=O)OC)[C@@H]21	-0.708	1.15 (inactive)	-0.667 (inactive)	0.072 (inactive)	-0.0424 (inactive)	0.555 (inactive)	-0.552 (inactive)	-0.263 (inactive)	-0.876	-0.158	1.28 (inactive)	0.59	-1.62	-5.22 (inactive)	0.0109 (inactive)	0.295 (inactive)
COCCOC(=O)N1C(=O)[C@@]2(c3cc(C#CC4(O)CCCCCC4)ccc31)[C@H](C(=O)NC[C@H](O)c1ccccc1)[C@H]1C(=O)O[C@H](c3ccccc3)[C@H](c3ccccc3)N1[C@@H]2c1ccc(O)cc1	0.982	-0.598 (inactive)	0.483 (inactive)	-0.122 (inactive)	-0.108 (inactive)	0.759 (inactive)	0.0468 (inactive)	0.321 (inactive)	-0.0629	-0.131	0.273 (inactive)	0.78	-0.44	-1.8 (inactive)	0.302 (inactive)	0.487 (inactive)
[N-]=[N+]=NCc1ccccc1[C@H]1OC(c2ccc(OCCCO)cc2)=N[C@@]1(Cc1ccccc1)C(=O)N1CCOCC1	1.35	-2.25 (inactive)	-0.0295 (inactive)	0.222 (inactive)	0.841 (inactive)	0.176 (inactive)	-0.0844 (inactive)	-1 (inactive)	0.349	0.0578	0.0472 (inactive)	0.667	-2.62	-3.37 (inactive)	-0.11 (inactive)	-0.185 (inactive)
